We go through 21 compounds from PubChem BioAssay (NCI).

The panel holds about 83,000 compounds, 20% with a hit somewhere; the sample as a whole holds those more often.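 Results are percent growth after 48 hours of single-concentration exposure. 100 means growth as in untreated cells, lower positive values show inhibition; negative values down to -100 show cell death.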 Values without a mark were called inactive. Active and inactive are the calls of the source. Rule for the calls: active = growth percent below 10; inactive = the rest.

What all share (test): NCI-60 one-dose screen, 48 h (100 = growth as untreated, 0 = no growth, -100 = all killed)
Common to all, as to details: 10 µM unless noted

Experiment [1] relates to NCI-H23 lung.
The subject of experiment [2] is NCI-H226 lung.
Experiment [3] relates to NCI-H322M lung.
Experiment [4] has as its system HOP-62 NSCLC.
Experiment [5] deals with NCI-H460 lung.
For experiment [6], the system named is HOP-92 NSCLC.
Experiment [7] has as its system NCI-H522 lung.
The test system of experiment [8] is A549/ATCC NSCLC.
For experiment [9], the system named is 786-0 renal.
For experiment [10], the system named is COLO 205 colon.

In the case of `O=C1c2ccccc2OC=C(c2ccccc2)N1CCCCN1CCCCC1`, the growth in [1] is 67.2%; in experiment [2], 84.3%; in [3], 91.2%; in experiment [4], 38.1%; in experiment [5], 46.7%; in experiment [6], 40.2%. Besides, the growth in experiment [7] is 25%; in experiment [8] it was 46.8%; in experiment [9] it was 95.4%; in [10] it was -33.6% (active).
Take `NC(CSC(c1ccccc1)(c1ccccc1)c1ccc(F)cc1)C(=O)O` (stereo not given): the growth in [1] was 14.4%; in [2], 61.8%; in experiment [3], 28.7%; in experiment [4] it was -28.7% (active); in [5] it was 2.02% (active); in [6] it was -24.3% (active). Also, the growth is -59.1% (active) in [7], 11.7% in experiment [8], -50.8% (active) in experiment [9] and 5.57% (active) in experiment [10].
Consider `COc1ccc2c(c1)/C(=C/c1c(-c3cc(OC)c(OC)c(OC)c3Br)nc3sccn13)C(=O)N2`, for which the growth was 101% in experiment [1]; 86.1% in experiment [2]; 88.9% in experiment [3]; 59.2% in experiment [4]; 111% in experiment [5]; 60.8% in experiment [6]. Besides, the growth is 68.1% in [7], 101% in experiment [8], 93.4% in [9] and 117% in experiment [10].
Consider `Cc1nc(-c2ccc(Cl)cc2)ccc1NC(=O)Nc1cccc(C(F)(F)F)c1`, for which the growth in experiment [1] was 95.6%; in [2], 97.9%; in experiment [3] it was 109%; in experiment [4], 109%; in [5], 64.5%; in experiment [6], 96.4%. Moreover, the growth is 52.9% in experiment [7], 93.1% in experiment [8], 101% in [9] and 121% in experiment [10].
Consider `Nc1nc(Cl)cc(NCc2ccc(CNc3cc(Cl)nc(N)n3)cc2)n1`, for which the growth in experiment [1] was 75.7%; in [2] it was 70.8%; in experiment [3], 102%; in experiment [4], 48.8%; in experiment [5], 115%; in experiment [6] it was 92.9%. Besides, the growth in experiment [7] is 49.8%; in experiment [8] it was 87.2%; in experiment [9], 101%; in [10] it was 103%.
As for `Cc1ccc(=O)n(-c2ccc(Br)cc2F)c1`, the growth in experiment [1] is 98.4%; in [2] it was 85.4%; in [3], 102%; in experiment [4], 94%; in [5] it was 110%; in [6] it was 77.3%. For the same compound, the growth in experiment [7] was 104%; in experiment [8], 98.7%; in [9], 99.5%; in experiment [10], 110%.
Regarding `COc1ccc2c(c1)OC(N)=C(C#N)C2c1ccc(F)cc1` (stereo not given), the growth in experiment [1] is 49.9%; in experiment [2] it was 80.9%; in [3], 55.7%; in experiment [4], 41.3%; in experiment [5] it was 15.8%; in [6], 59.8%. Moreover, the growth in experiment [7] is -10.1% (active); in experiment [8], 45.9%; in [9] it was 28.1%; in [10] it was 30.6%.
For the compound `Cc1cn(-c2nc3c(c(NCc4ccccc4)n2)COCC3)c2cccc(C(N)=O)c12`, the growth in experiment [1] is 58.8% [0.5 µM]; in [2], 56.4% [0.5 µM]; in [3] it was 98.8% [0.5 µM]; in experiment [4], 76.3% [0.5 µM]; in experiment [5], 45.8% [0.5 µM]; in [6] it was 87.7% [0.5 µM]. Also, the growth in experiment [7] is 69.5% [0.5 µM]; in experiment [8], 84% [0.5 µM]; in experiment [9], 40.9% [0.5 µM]; in experiment [10], 87.8% [0.5 µM].
Consider `CC(=O)N1N=C2N(Cc3ccccc3)C(=O)c3c(sc4c3CCCC4)N2C1c1cn(-c2ccccc2)nc1-c1ccc(Cl)cc1` (stereo not given), for which the growth is 88.6% in [1]; 91.9% in [2]; 97.9% in experiment [3]; 98.6% in [4]; 111% in [5]; 81% in experiment [6]. Further, the growth was 101% in experiment [7], 95.9% in experiment [8], 92.6% in experiment [9] and 101% in experiment [10].
On to `C#CCn1c(-c2cc(OC)c(OC)cc2Br)nc(-c2ccccc2)c1-c1ccccc1`, for which the growth in experiment [1] is 42.5%; in experiment [2] it was 66%; in experiment [3] it was 28.6%; in experiment [4], 72.8%; in experiment [5] it was 10.8%; in [6] it was 41.9%. The growth in experiment [7] is 17.4%; in experiment [8], 31.2%; in experiment [9], 48.8%; in experiment [10], 8.73% (active).
As to `O=c1c(-c2ccc3c(c2)OCO3)coc2c(CO)c(O)ccc12`, the growth in experiment [1] is 56.8%; in experiment [2], -35.6% (active); in experiment [3], 16.6%; in experiment [4], -54.1% (active); in [5] it was 9.52% (active); in [6], -21.6% (active). Besides, the growth in [7] is 36.7%; in [8] it was 49.2%; in experiment [9], 23.6%; in [10] it was 113%.
`O=C(C[n+]1ccccc1Cl)c1ccc2c(c1)CCCC2`: the growth in experiment [1] is 92%; in experiment [2], 112%; in [3], 106%; in [4], 90.6%; in [5], 107%; in [6] it was 95.1%. Also, the growth in [7] is 87.4%; in [8] it was 85.6%; in experiment [9], 75.5%; in [10], 56.3%.
As for `COc1cc(-c2nc3ccccc3s2)ccc1OCc1nc2n(n1)S(=O)(=O)c1ccccc1N2c1ccccc1`, the growth is 109% in experiment [1]; 95.7% in experiment [2]; 92.9% in [3]; 88.2% in experiment [4]; 110% in experiment [5]; 70.8% in experiment [6]. The growth in experiment [7] was 85.4%; in [8], 110%; in [9], 95.1%; in [10], 113%.
Consider `Nc1nccc(=S)[nH]1`, for which the growth in [1] was 92.7%; in experiment [2], 103%; in experiment [3], 101%; in [4] it was 100%; in experiment [5], 107%; in experiment [6] it was 110%. The growth in experiment [7] is 63.2%; in experiment [8] it was 74.3%; in [9], 99.7%; in [10] it was 127%.
In the case of `CC1CCC(C(C)C)C(NN)C1` (stereo not given), the growth in [1] was 106%; in experiment [2] it was 88%; in [3] it was 91.2%; in [4] it was 96%; in experiment [5], 108%; in experiment [6] it was 110%. In addition, the growth in experiment [7] is 70.9%; in [8] it was 80.6%; in [9] it was 98.8%; in experiment [10] it was 103%.
Consider `C=C1C(=O)O[C@H]2[C@H]1CC/C(C(=O)Nc1ccc(OC)c(C(N)=O)c1O)=C\CC[C@@]1(C)O[C@@H]21`, for which the growth in experiment [1] is 73.4%; in experiment [2], 61.3%; in [3], 108%; in experiment [4] it was 85.1%; in experiment [5], 92%; in [6], 26.4%. The growth in [7] was 5.78% (active); in experiment [8], 77.8%; in [9] it was 43.1%; in [10], 10.7%.
For the compound `O=C(NCCNc1nccc(-c2c(-c3cccc(O)c3)nc3sccn23)n1)c1ccccc1O`, the growth in experiment [1] was 57.4%; in experiment [2] it was 80.5%; in experiment [3], 72.3%; in experiment [4], 114%; in experiment [5], 57%; in experiment [6], 59.9%. For the same compound, the growth in [7] is 29%; in experiment [8], 43.3%; in [9], 64.6%; in experiment [10] it was 66.5%.
As to `O=C(Nc1ccc(-n2ccc3c(NC(=O)c4ccccc4)nccc32)cc1)Nc1cccc(C(F)(F)F)c1`, the growth in experiment [1] was 38.7%; in experiment [2], 44.7%; in experiment [3], 63.2%; in experiment [4], 84.5%; in experiment [5] it was 34.3%; in [6], 32.3%. Further, the growth in experiment [7] was 45.8%; in experiment [8], 7.66% (active); in [9], 88.1%; in [10] it was 64.7%.
Turning to `C[C@H]1C=C(C[C@@H](O)CC#CC#CCCCCC[C@@H](O)[C@H]2CCC(=O)O2)C(=O)O1`, the growth in experiment [1] is 99.9%; in [2] it was 98.6%; in experiment [3] it was 114%; in experiment [4], 94.5%; in [5] it was 118%; in experiment [6], 99.9%. For the same compound, the growth in experiment [7] is 78.7%; in experiment [8], 111%; in experiment [9] it was 190%; in experiment [10], 115%.
As to `COc1ccc(SC2c3ccc(O)cc3Oc3nc(N)c(C#N)c(N)c32)cc1` (stereo not given), the growth in experiment [1] is 93.3%; in [2], 117%; in experiment [3] it was 79.2%; in experiment [4], 64.4%; in experiment [5], 79.3%; in experiment [6], 112%. In addition, the growth in experiment [7] was 86.3%; in experiment [8], 84.6%; in [9] it was 81.6%; in experiment [10], 115%.
`COc1cc2ncn3c(=O)c4c5c(sc4nc3c2cc1OC)CCCCC5`: the growth in [1] was 89.3%; in experiment [2] it was 74.5%; in experiment [3], 90.9%; in [4], 91%; in [5], 99.5%; in experiment [6], 81.9%. Moreover, the growth in [7] is 99.9%; in [8], 104%; in experiment [9] it was 106%; in experiment [10] it was 98%.
